From PubChem BioAssay AID2061320 (National Center for Advancing Translational Sciences (NCATS), 2025)
Records with an inconclusive call do not appear. Active and inactive are the calls of the source. Calls follow the shape of the dose curve; as a rule, active = well fitted inhibition curve with a large enough effect; inconclusive = small, poorly fitted or top-dose-only effect; inactive = flat fitted curve, though single readings scatter.

assay: Identification of antibody-drug conjugate (ADC) payloads which are substrates of ATP-binding cassette drug efflux transporters: ABCG2-H460-MX20 cell line; conditions: H460-MX20 (ABCG2) viability, CellTiter-Glo, 48 h; series mostly up to 28.7 µM
Text: Antibody-drug conjugates (ADCs) feature an antibody recognizing a specific protein joined to a potent toxic payload. Numerous antibody-drug conjugates have received FDA approval; however, clinical resistance arises. Resistance mechanisms include decreased expression or mutation of the antibody target, impaired payload release, or increased expression of ATP-binding cassette (ABC) efflux transporters associated with multidrug resistance. We therefore sought to characterize the interaction of ABC multidrug transporters with ADC payloads. We performed a high-throughput screen with 27 common ADC payloads using cells lines expressing ABC transporters P-glycoprotein (P-gp, encoded by ABCB1) or ABCG2 (encoded by ABCG2). Confirmatory assays were also performed using cells transfected to express P-gp, ABCG2, or MRP1 (encoded by ABCC1). Several commonly used ADC payloads were substrates of P-gp, including calicheamicin gamma1, monomethyl auristatin E, DM1, and DM4. All the pyrrolobenzodiazepines tested - SJG136, SGD-1882, SG2057, and SG3199 - were substrates of P-gp, ABCG2, and MRP1. […] These findings highlight the risk of transporter-mediated resistance with certain ADC payloads and underscore the importance of selecting payloads that evade ABC transporter recognition in future ADC development.
HEK-293 cells were transfected with empty vector (pcDNA) or vector containing the human ABCB1 (MDR-19), ABCG2 (R-5), or ABCC1 gene (MRP1) and were maintained in EMEM with 2 mg/mL G418 added to maintain transporter expression. The HeLa derivative KB-3-1 and the P-gp overexpressing KB-8-5-11 subline were maintained in DMEM; KB-8-5-11 additionally received 100 ng/mL colchicine. H460 parental cells were obtained from the Division of Cancer Treatment and Diagnosis Tumor Repository, National Cancer Institute at Frederick, MD and were cultured in RPMI. The ABCG2 expressing subline H460 MX20 was generated by selecting H460 cells in 20 nM mitoxantrone. Media in all cases was supplemented with 10% FBS and 1% penicillin-streptomycin. We explored 27 common ADC payloads, in two orthogonal, paired cell line sets-a drug selected and transfected set for each transporter--to identify substrates of the ABC transporters P-gp and ABCG2. Compounds were sourced from Levena Biopharma (San Diego, CA), Selleck Chem (Houston, TX), ChemieTek (Indianapolis, IN), or Microsource Discovery Systems (Gaylordsville, CT). Screening was performed as previously described. Briefly, cells were plated at a density of 500 cells/well in 1536 well plates with compounds added using a 1536-head pin tool (Kalypsys, San Diego CA). Cells were incubated with cytotoxic drugs and processed with CellTiter Glo reagent (Promega, Madison, WI) to determine viability after 48 hours. P-gp substrates were identified by comparing compound activity between paired sets of low-expressing (sensitive) and over-expressing (resistant) cell lines.

For `COC(=O)c1cc2c3c(cc(O)c2[nH]1)N(C(=O)c1cc2cc(OC)c(OC)c(OC)c2[nH]1)CC3CCl` (stereo not drawn), which Potency is on record?
Its Potency is 0.7 nM (active).

Which Potency does the source give for `COc1cccc2c1C(=O)c1c(O)c3c(c(O)c1C2=O)C[C@@](O)(C(=O)CO)C[C@@H]3O[C@H]1C[C@H]2[C@H](O[C@@H]3[C@@H](OC)OCCN32)[C@H](C)O1` here?
The Potency was 0.2 nM (active).

With `CCN(C(C)=O)[C@H]1CO[C@@H](O[C@H]2[C@H](O[C@H]3C#C/C=C\C#C[C@]4(O)CC(=O)C(NC(=O)OC)=C3/C4=C\CSSSC)O[C@H](C)[C@@H](NO[C@H]3C[C@H](O)[C@H](SC(=O)c4c(C)c(I)c(O[C@@H]5O[C@@H](C)[C@H](O)[C@@H](OC)[C@H]5O)c(OC)c4OC)[C@@H](C)O3)[C@@H]2O)C[C@@H]1OC` as the compound, how does the Potency read?
Its Potency is 15 nM (active).

For `CC(C)(C)OC(=O)Nc1ccc2[nH]c(C(=O)N3C[C@@H](CCl)c4c3cc(O)c3ccccc43)cc2c1`, which Potency is on record?
The Potency was 10.6 nM (active).

With `CC[C@H](C)[C@@H]([C@H](N)CC(=O)N1CCC[C@H]1[C@H](OC)[C@@H](C)C(=O)N[C@@H](Cc1ccccc1)c1nccs1)N(C)C(=O)[C@@H](NC(=O)[C@@H](NC)C(C)C)C(C)C` as the compound, how does the Potency read?
Its Potency is “inactive”.

With `CN(C)CCOc1ccc2[nH]c(C(=O)N3C[C@@H](CCl)c4c3cc(O)c3ccccc43)cc2c1` as the compound, how does the Potency read?
The Potency was 0.8 nM (active).

With `CCN[C@H]1CO[C@@H](O[C@H]2[C@H](O[C@H]3C#C/C=C\C#C[C@]4(O)CC(=O)C(NC(=O)OC)=C3/C4=C\CSSSC)O[C@H](C)[C@@H](NO[C@H]3C[C@H](O)[C@H](SC(=O)c4c(C)c(I)c(O[C@@H]5O[C@@H](C)[C@H](O)[C@@H](OC)[C@H]5O)c(OC)c4OC)[C@@H](C)O3)[C@@H]2O)C[C@@H]1OC` as the compound, how does the Potency read?
The Potency was 4.2 nM (active).

Which Potency does the source give for `COc1cccc2c1C(=O)c1c(O)c3c(c(O)c1C2=O)C[C@@](O)(C(=O)CO)C[C@@H]3O[C@H]1C[C@H](N)[C@H](O)[C@H](C)O1` here?
The Potency was 1190 nM (active).
